Shown are actives, neighbours in structure and some others; about 19% of the full set was active somewhere.
DT40 TDP1 no CPT: qHTS for Inhibitors of human tyrosyl-DNA phosphodiesterase 1 (TDP1): qHTS in cells in absence of CPT; AID 686978, 2013; Potency, µM (top dose mostly 46.2 µM), for inactives: top-dose activity change, negative = growth inhibition, actives largely listed as inhibitors; actives 15% (n = 420,000); DT40 Tdp1-/- hTDP1 cells, no CPT, ATP luminescence, 48 h; further: potency means the concentration at half of the fitted maximal effect; nearly all actives have a fitted effect of over 55% in size
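Chicken DT40 Tdp1-/- cells stably complemented with human TDP1 were seeded at 400 cells/well with DMSO in place of 20 nM camptothecin. After compound pinning, cells grew at least 48 hr at 37 °C; viability read by CellTiter-Glo luminescence.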
TDP1 cell CPT: qHTS for Inhibitors of human tyrosyl-DNA phosphodiesterase 1 (TDP1): qHTS in cells in presence of CPT; chicken DT40 Tdp1-/-;hTDP1 cells + 20 nM CPT, ATP luminescence, 48 h; Potency, µM (doses to about 46.2 µM), for the others: top-dose activity change, negative = growth inhibition, most hits filed as inhibitors; actives 12% (n = 420,000); AID 686979, 2013; further: potency means the concentration at half of the fitted maximal effect; nearly all actives have a fitted effect of over 55% in size
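Chicken DT40 Tdp1-/- cells stably complemented with human TDP1 were seeded at 400 cells/well in medium containing 20 nM camptothecin, exposed to pin-transferred compounds, and grown at 37 °C for at least 48 hr. Viability was read as ATP luminescence.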
HT1080 IDH1KD tx: qHTS for induction of synthetic lethality in tumor cells producing 2HG: qHTS for the HT-1080-IDH1KD cell line. HT-1080 IDH1 knockdown viability, ATP luminescence, 48 h. Potency, µM (doses to about 46.1 µM), for the others: top-dose activity, negative = toxicity, actives largely listed as cytotoxic. actives 2% (n = 360,000). AID 686971, 2013;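 further: potency means the concentration at half of the fitted maximal effect; 0% = DMSO wells and -100% = cell-free medium wells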
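Viability of IDH1-knockdown HT-1080 fibrosarcoma cells was assessed by CellTiter-Glo after 48 h at 37 °C with titrated compound; concentration-effect curves were classified by fit quality and response size.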
ELG1 DNA repair: qHTS screen for small molecules that inhibit ELG1-dependent DNA repair in human embryonic kidney (HEK293T) cells expressing luciferase-tagged ELG1; HEK293T ELG1-luciferase reporter, luminescence, 16 h; DNA damage induced by 5-fluorouridine; Potency, µM (doses to about 46.1 µM), for inactives: top-dose activity change, negative = inhibition, actives largely listed as inhibitors; AID 504467, 2011; actives 2.3% (n = 330,000); further: potency means the concentration at half of the fitted maximal effect; nearly all actives have a fitted effect of over 55% in size
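Quantitative HTS, concentration-response format. 2,000 cells/well co-treated with 5-fluorouridine and compound, 16 hr in 5% CO2 at 37 °C; ONE-Glo luminescence read after 30 min.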
IL1B secr inh: qHTS for Inhibitors of Inflammasome Signaling: IL-1-beta AlphaLISA Primary Screen; THP-1 LPS/ATP IL-1B secretion, AlphaLISA, 16 h; stronger effect = lower value; activity change, % at 57.5 µM; actives 4.7% (n = 360,000); AID 743279, 2014; in the data active means activity change below about -50%; inconclusive means mostly about -30% to -49%
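THP-1 cells pretreated 1 hr with compounds (up to 57.5 uM final), then stimulated with LPS (250 ng/mL final) plus ATP (1.25 mM final); secreted IL-1B measured by AlphaLISA after 16 hr, decreased signal indicating inhibition.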
HT1080-NT tox: qHTS for induction of synthetic lethality in tumor cells producing 2HG: qHTS for the HT-1080-NT fibrosarcoma cell line; Potency, µM (series often up to 46.1 µM), inactives show top-dose activity, negative = less viability, most hits filed as cytotoxic; actives 1.6% (n = 360,000); HT-1080-NT fibrosarcoma viability, CellTiter-Glo ATP luminescence, 48 h;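 further: NT is the 2HG producing partner of a matched IDH1 knockdown line; potency means the concentration at half of the fitted maximal effect; 0% = DMSO-treated cells and -100% = media-only wells without cells; nearly all actives have a fitted effect of over 55% in size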
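Fibrosarcoma NT cells, 750 per well in 5% FBS RPMI, were exposed to compound for 48 hours. Viability: CellTiter-Glo luminescence.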
* = called active by the depositor; ! = a repeat was not active. Unless noted, the call rests on the fitted dose curve; in most records, active means well fitted curve in the direction sought with a large enough effect; inconclusive means small, poorly fitted or top-dose-only effect, or another doubt; inactive means no such curve, though single readings can be large; an effect the other way counts as inactive or inconclusive. Unless noted, on the % scale 0 is the no-effect control and ±100 the full control effect.

`COc1ccc(-c2cc(C(=O)OCC(=O)N3CCOCC3)c3ccccc3n2)cc1` gave DT40 TDP1 no CPT inconclusive, TDP1 cell CPT -15.1%, HT1080 IDH1KD tx -15.5%, ELG1 DNA repair 20.6µM*, IL1B secr inh -54.1* and HT1080-NT tox -0.5%.
CCC(c1nnnn1Cc1ccc(F)cc1)N(CCCO)Cc1cc2cc3c(cc2[nH]c1=O)OCO3 (centres undefined) was read as DT40 TDP1 no CPT inconclusive, TDP1 cell CPT inconclusive, HT1080 IDH1KD tx -1.2%, ELG1 DNA repair -28.6%, IL1B secr inh -23.6 and HT1080-NT tox 1.7%.
`CCn1c(=N)n(CC(O)COc2ccc(C)cc2)c2ccccc21` (centres undefined) gave DT40 TDP1 no CPT 16.4µM*, TDP1 cell CPT 11.6µM*, HT1080 IDH1KD tx inconclusive, ELG1 DNA repair inconclusive and HT1080-NT tox inconclusive.
For CC(=O)Nc1cc(NC(C)=O)cc(-c2nc3ccccc3[nH]2)c1 the results were DT40 TDP1 no CPT 5.8µM*!, TDP1 cell CPT 8.2µM*!, HT1080 IDH1KD tx 21.5%, ELG1 DNA repair -10.8%, IL1B secr inh 12.8 and HT1080-NT tox 23.1%.
For COC(=O)[C@@H]1CCCN1Cc1ccc2c(c1)CN(Cc1ccc3c(c1)CCO3)CCO2 the results were DT40 TDP1 no CPT -16.4% and TDP1 cell CPT -3.6%.
O=C(Nc1ccc([N+](=O)[O-])cc1)c1cccc([N+](=O)[O-])c1 was read as DT40 TDP1 no CPT 8.7%, TDP1 cell CPT 5.6%, HT1080 IDH1KD tx -20.8%, IL1B secr inh 34.2 and HT1080-NT tox -18.8%.
Screening CCC1(C)CC(=O)c2c(ccc3oc(C(=O)NCc4ccccc4)c(C)c23)O1 (centres undefined) returned DT40 TDP1 no CPT 16.4µM* and TDP1 cell CPT 29.1µM*.
For Cn1nc([N+](=O)[O-])nc1Sc1cccc2cccnc12 the results were DT40 TDP1 no CPT 20.6µM*, TDP1 cell CPT 6.51µM*, HT1080 IDH1KD tx -11.9%, ELG1 DNA repair inconclusive, IL1B secr inh 90.2 and HT1080-NT tox -20.9%.
Cn1nc([N+](=O)[O-])nc1Sc1nnc(-c2ccccc2)o1 was read as DT40 TDP1 no CPT 4.61µM*, TDP1 cell CPT 5.17µM*, HT1080 IDH1KD tx inconclusive, ELG1 DNA repair inconclusive, IL1B secr inh -95.7* and HT1080-NT tox inconclusive.
`O=C(Nc1ccc(-c2nc3ccccc3[nH]2)cc1)C1CCCN(Cc2ccn[nH]2)C1` (centres undefined) gave DT40 TDP1 no CPT inconclusive, TDP1 cell CPT inconclusive, HT1080 IDH1KD tx -0.1%, IL1B secr inh -21.6 and HT1080-NT tox -9.9%.
`Cc1cc(C)c2c(=O)n(CC(=O)NCCCN3CCOCC3)sc2n1` gave DT40 TDP1 no CPT 6.51µM*, TDP1 cell CPT 4.11µM*, HT1080 IDH1KD tx -10.6%, ELG1 DNA repair 21.5%, IL1B secr inh -97.3* and HT1080-NT tox 3.5%.
CC1=CC(=O)C=C(C)C1=NOc1ccccc1[N+](=O)[O-] was read as DT40 TDP1 no CPT 2.06µM*, TDP1 cell CPT 1.3µM*, HT1080 IDH1KD tx 13.9%, ELG1 DNA repair inconclusive, IL1B secr inh inconclusive and HT1080-NT tox 3.4%.
CCOc1ccc(C(=O)Nc2ccc3oc(-c4ccc5ccccc5c4)nc3c2)cc1 was read as DT40 TDP1 no CPT inconclusive and TDP1 cell CPT 3.66µM*.
For COc1ccc2cc(C(=O)C3CCCN(Cc4ccccn4)C3)ccc2c1 (centres undefined) the results were DT40 TDP1 no CPT 18.4µM*, TDP1 cell CPT inconclusive, HT1080 IDH1KD tx -19.9%, ELG1 DNA repair -12.5%, IL1B secr inh -26.5 and HT1080-NT tox -20.4%.
For O=C(Nc1cccc(NC(=O)c2ccccc2F)c1)c1ccccc1 the results were DT40 TDP1 no CPT inconclusive, TDP1 cell CPT inconclusive, HT1080 IDH1KD tx -1.4%, ELG1 DNA repair 11.4%, IL1B secr inh -53.6* and HT1080-NT tox -8.2%.
CNC(=O)c1[nH]cnc1C(=O)N[C@@H](CCCCNC(=O)OC(C)(C)C)C(=O)OC(C)(C)C was read as DT40 TDP1 no CPT -12.4%, TDP1 cell CPT inconclusive, HT1080 IDH1KD tx 1.7%, ELG1 DNA repair 0.0%, IL1B secr inh 2.4 and HT1080-NT tox -0.9%.
Screening CCc1sc(C(=O)N2CCc3cc(OC)c(OC)cc3C2CC(=O)O)cc1C (centres undefined) returned DT40 TDP1 no CPT 6.2%, TDP1 cell CPT 14.2%, HT1080 IDH1KD tx 11.4%, ELG1 DNA repair 9.9%, IL1B secr inh 5.0 and HT1080-NT tox 4.1%.
For COC(=O)c1cc(NC(=O)CN(c2cccc(OC)c2)S(=O)(=O)c2ccccc2)ccc1Cl the results were DT40 TDP1 no CPT 16.4µM*, TDP1 cell CPT inconclusive, HT1080 IDH1KD tx -13.5%, ELG1 DNA repair inconclusive, IL1B secr inh 9.9 and HT1080-NT tox -6.0%.
CCc1ccc2[nH]c(=O)c(CN(Cc3cccs3)Cc3nnnn3Cc3ccccc3)cc2c1 was read as DT40 TDP1 no CPT 12.6µM* and TDP1 cell CPT inconclusive.
Screening Cc1ccc(Nc2nc(N)nc(N)c2N=O)cc1C returned DT40 TDP1 no CPT inconclusive, TDP1 cell CPT inconclusive, HT1080 IDH1KD tx -8.6%, IL1B secr inh -14.2 and HT1080-NT tox -1.8%.
For COc1cccc(-c2cc3c(c(OC)c2)OCCN(Cc2ccccc2O)C3)n1 the results were DT40 TDP1 no CPT -16.0% and TDP1 cell CPT -0.1%.
`O=C(OCn1ncc(Br)c(Br)c1=O)c1ccc(F)cc1` gave DT40 TDP1 no CPT 1.03µM*, TDP1 cell CPT 1.03µM*, HT1080 IDH1KD tx 11.6µM*, ELG1 DNA repair inconclusive, IL1B secr inh -97.2* and HT1080-NT tox 20.6µM*.
O=C(c1ccc([N+](=O)[O-])cc1)N1CCSC1c1ccc(Cl)cc1 (centres undefined) was read as DT40 TDP1 no CPT -22.3%, TDP1 cell CPT 0.0%, HT1080 IDH1KD tx 12.4%, ELG1 DNA repair 0.2%, IL1B secr inh 3.3 and HT1080-NT tox 10.7%.
For O=C(CCc1ccccc1)NC1(Cc2ccccc2)CCN(CCCc2ccccc2)C1=O (centres undefined) the results were DT40 TDP1 no CPT 8.2µM*, TDP1 cell CPT 16.4µM*, HT1080 IDH1KD tx inconclusive, ELG1 DNA repair inconclusive, IL1B secr inh -14.8 and HT1080-NT tox inconclusive.
Screening O=C(c1ccc(F)cc1)C1CCN(Cc2ccccc2F)CC1 returned DT40 TDP1 no CPT inconclusive, TDP1 cell CPT 8.4%, HT1080 IDH1KD tx -15.8%, IL1B secr inh -16.8 and HT1080-NT tox -3.3%.

Screening results from PubChem BioAssay.
